Assay results as given in ChEMBL document CHEMBL3433997, “St. Jude Leishmania screening dataset” (2016).

biological target: Glucose transporter (Leishmania mexicana) (UniProt O61059); assay: ST_JUDE_LEISH: Cytotoxicity at 2uM final concentration against transgenic Leishmania Mexicana promastigotes LmGT2 that are glucose transport deficient and complemented with the L. Mexicana glucose transporter 2. Activity is measured by DNA content using SYBR green in vitro; format: functional

SMILES	inhibition
O=C(NCCCCN1CCC(c2nc3ccccc3s2)CC1)c1cc2ccccc2[nH]1	-1.01%
CC(C)C(=O)NC(Nc1ccc([N+](=O)[O-])cc1)C(Cl)(Cl)Cl (stereo unspecified)	1.48%
O=C(Nc1ccnc2ccccc12)NC1CCN(CCc2ccccc2)CC1	7.91%
CC(=O)Nc1ccc(CN(Cc2ccc(C)cc2)Cc2cccc(Oc3ccccc3)c2)cc1	2.62%
FC(F)(F)c1cccc(CCNc2nccc(NCc3ccccc3Cl)n2)c1	0.1%
N#Cc1cccc(C(=O)Nc2ccc(-c3nc4ccccc4[nH]3)cc2)c1	-0.95%
CC(=O)Nc1ccc(OCCN(Cc2ccccc2C(F)(F)F)c2ccc(C#N)c(C(F)(F)F)c2)c(Cl)c1	2.83%
CC(C)Cn1cc2c(ccc3nc(N)nc(N)c32)n1	0.32%
O=S(=O)(c1c(Cl)cc(Cl)cc1Cl)N1CCCCC(c2ccc(F)c(F)c2)=N1	1.47%
CN(C)CCOc1cccc(-c2cnc(N)c(-c3nc4cc(S(C)(=O)=O)ccc4[nH]3)c2)c1	2.58%
Oc1ccc(CCNc2nc(NCCOc3ccccc3-c3ccccc3)nc(N3CCNCC3)n2)cc1	1.75%
O=C(/C=C/c1ccc(Cl)cc1)NCCCCCN1CCCN(C(=O)Nc2cccc(Cl)c2)CC1	-1.25%
CCCCc1ccc(-c2c(N)nc(N)nc2CC)cc1	8.51%
COc1ccc(Nc2nc(N/N=C/c3ccc(O)cc3)nc(Nc3ccc([N+](=O)[O-])cc3)n2)cc1	0.87%
O=C(Nc1cccc(C(F)(F)F)c1)c1cccc(S(=O)(=O)NCC2CCCN(Cc3ccccc3)C2)c1 (stereo unspecified)	1.71%
Cc1ccccc1C1CCN(C2CCC(NC(=O)/C=C/c3ccc(Cl)cc3)CC2)CC1 (stereo unspecified)	2.42%
